Compounds with a hit are over-represented: about 1.5% of the library has one in this group of screens.
SARS 3CLpro inh – SARS-CoV 3CLpro protease inhibition. AID 1706. P0C6X7. 290,000 tested, 0.14% active. recombinant SARS-CoV 3CLpro, quenched FRET peptide cleavage. inhibition, % at 6 µM; in the data active = inhibition above about 12%
MazF activator – increases E. coli MazEF RNase cleavage of RNA | AID 504720 | FAM/BHQ RNA-DNA oligo cleavage fluorescence, 5 h | 350,000 tested, 0.32% active | P0AE70 | activation, % at 20 µM; in the data active = activation above about 50%
PrPC surface inh – cell surface PrPC inhibition, primary TR-FRET screen; P04156; TR-FRET read-out; inhibition, % at 13.8 µM; 370,000 tested, 0.43% active; in the data active = inhibition above about 24%; note: 0% = median of the test wells and 100% = reference compound wells
PrP UTR inh – suppresses PrP 5' UTR mRNA reporter expression. inhibition, % (test concentration not listed). 340,000 tested, 0.35% active. cell-based PrP 5' UTR mRNA reporter, plate reader; in the data active = inhibition above about 52%; note: 0 = median of the neutral control wells
Mtb hypoxia inh – Mtb hypoxia fluorescent reporter inhibition. M. tuberculosis hypoxia-regulated fluorescent reporter, fluorescence. fluorescence inhibition, % (no concentration beside the values). 300,000 tested, 0.1% active; in the data active = fluorescence inhibition mostly above about 23%, no sharp cut-off; inactive = mostly below about 17%
DUSP3 inh – inhibitors of human VHR1 phosphatase (DUSP3); P51452; recombinant VHR phosphatase, pNPP absorbance; inhibition, % at 13.3 µM; 290,000 tested, 0.52% active; AID 1654; in the data active = inhibition above about 50%
PrPC confirm – confirmation of inhibitors of cell surface human prion protein. shares compounds with PrPC surface inh. cell surface PrPC level, TR-FRET. inhibition, % at 13.8 µM. 1,500 tested, 65% active; in the data active = inhibition above about 25%
LD9 tox – kills or reduces viability of LD9 cells in PrPc counter-screen | shares compounds with PrPC surface inh | LD9 cells cytotoxicity, luminescence viability | inhibition, % at 13.8 µM | 1,500 tested, 29% active | AID 743201; in the data active = inhibition above about 9.5%
* marks the source's active call; other numbers are inactive results.

`Cc1nc2ccccc2c(=O)n1N=Cc1cc(Br)ccc1O` gave Mtb hypoxia inh -4.
Screening Brc1ccc(-c2nn3c(-c4ccco4)nnc3s2)o1 returned SARS 3CLpro inh -4, MazF activator 3, PrPC surface inh 62*, PrP UTR inh -8, Mtb hypoxia inh 5, DUSP3 inh 18, PrPC confirm 76* and LD9 tox -3.
`C#CCn1cc(C=NNc2nc3ccccc3[nH]2)c2ccccc21` gave Mtb hypoxia inh 4.
Cc1ccc(CSCC(=O)NN=Cc2sccc2C)cc1 was read as Mtb hypoxia inh 2.
For Cc1cccc(-n2ncc3c(NCc4cccs4)ncnc32)c1 the results were SARS 3CLpro inh 3, MazF activator -1, PrPC surface inh 27*, PrP UTR inh -104, Mtb hypoxia inh 2, DUSP3 inh 7, PrPC confirm 9 and LD9 tox -2.
COc1ccccc1C(=O)N/C(=C\c1cn(C)c2ccccc12)C(=O)NCCN1CCOCC1 was read as MazF activator 4 and PrPC surface inh 4.
`O=C(N/N=C/c1ccc(O)cc1O)c1ccc(CN2C(=O)c3cccc4cccc2c34)cc1` gave SARS 3CLpro inh 3, MazF activator 26, PrPC surface inh 31*, PrP UTR inh 22, DUSP3 inh 1, PrPC confirm 29* and LD9 tox 19*.
For CON=C(c1nonc1N)N1CCN(c2ccc(Cl)cc2[N+](=O)[O-])CC1 the results were Mtb hypoxia inh -3.
Screening O=C(CSc1cccc2cccc(Cl)c12)OCC(=O)N1CCN(C(=O)c2ccco2)CC1 returned SARS 3CLpro inh 6, MazF activator -11, PrPC surface inh 43*, PrP UTR inh -6, Mtb hypoxia inh 3, DUSP3 inh 8, PrPC confirm 44* and LD9 tox -1.
For Cc1ccc(NC(=S)NNc2ccc([N+](=O)[O-])cc2S(=O)(=O)Nc2ccccc2C(=O)O)cc1C the results were SARS 3CLpro inh 12, MazF activator 0, PrPC surface inh -8, PrP UTR inh 7, Mtb hypoxia inh 12 and DUSP3 inh 2.
For Cc1ccsc1C=NNC(=O)Cn1nnc2ccccc21 the results were Mtb hypoxia inh 10.
Screening COC(=O)CSc1n[nH]c(=S)s1 returned SARS 3CLpro inh -2, MazF activator 5, PrPC surface inh 1, PrP UTR inh -31, Mtb hypoxia inh -5 and DUSP3 inh -6.
Screening Cc1c(C(=O)Nc2ccc(-c3nnc4n3CCCCC4)cc2)oc2ccc(Br)cc12 returned SARS 3CLpro inh -2, MazF activator 11, PrPC surface inh 40*, PrP UTR inh -14, Mtb hypoxia inh -4, DUSP3 inh 14, PrPC confirm 49* and LD9 tox 6.
Cn1cc(Cl)c(-c2n[nH]c(=S)n2-c2ccccc2)n1 was read as SARS 3CLpro inh -1, MazF activator 1, PrPC surface inh 29*, PrP UTR inh -20, Mtb hypoxia inh 12, DUSP3 inh 24, PrPC confirm 45* and LD9 tox -3.
Screening CC(=O)NC(=S)Nc1ccc(NC(=O)COc2ccc(Cl)cc2)cc1 returned SARS 3CLpro inh 2, MazF activator 2, PrPC surface inh 41*, PrP UTR inh -17, Mtb hypoxia inh 13, DUSP3 inh 18, PrPC confirm 12 and LD9 tox -5.
CCCCn1c(=O)[nH]c(=O)c2c1nc(Cn1ncc(Cl)c(Cl)c1=O)n2CCC was read as SARS 3CLpro inh -1, MazF activator -10, PrPC surface inh 44*, PrP UTR inh -29, DUSP3 inh 6, PrPC confirm 43* and LD9 tox 71*.
`COc1ccc(C2SCC(=O)Nc3c2c(=O)[nH]n3C2CCCCCC2)cc1` (stereo unspecified) gave SARS 3CLpro inh 1, MazF activator -5, PrPC surface inh 2, PrP UTR inh -7, Mtb hypoxia inh -5 and DUSP3 inh 2.
`CN(C)c1nc(-c2ccccn2)nnc1-c1ccccc1` gave SARS 3CLpro inh -2, MazF activator 2, PrPC surface inh 27*, PrP UTR inh -9, DUSP3 inh 24, PrPC confirm 36* and LD9 tox -1.
Screening N#Cc1ccc(C23CC4(C2)C(CN(Cc2cccnc2)C4c2ccccc2)C3c2ccccc2)cc1 (stereo unspecified) returned Mtb hypoxia inh 3.
`CC(Sc1ncnc2ccccc12)C(=O)Nc1ccc2c(c1)OCO2` (stereo unspecified) gave SARS 3CLpro inh -3, MazF activator 9, PrPC surface inh 29*, PrP UTR inh -22, DUSP3 inh 38, PrPC confirm 37* and LD9 tox 1.
Screening CC1CCN(c2ccc3nnc(CCC(=O)N4CCN(c5ccc(F)cc5)CC4)n3n2)CC1 returned SARS 3CLpro inh 5, MazF activator -2, PrPC surface inh 40*, PrP UTR inh -19, Mtb hypoxia inh 14, DUSP3 inh -27, PrPC confirm -6 and LD9 tox -3.
Screening Cc1ccc(C(=O)c2cc([N+](=O)[O-])ccc2N2CCOCC2)cc1 returned SARS 3CLpro inh 2, MazF activator 5, PrPC surface inh -1, PrP UTR inh 2 and DUSP3 inh 2.
CC(=NNC(=O)COc1ccc(C(C)(C)C)cc1)c1ccc(-n2ccnc2)cc1 was read as Mtb hypoxia inh 6.
CCOC1OC(C(=O)N2CCN(C)CC2)=CC(c2ccc(C(F)(F)F)cc2)C1CCCO (stereo unspecified) was read as Mtb hypoxia inh 13.
Screening O=C1C=CC2C3C(=O)N(c4ccccc4)C(=O)C3C1N2Cc1ccccc1 (stereo unspecified) returned MazF activator 6, PrPC surface inh 49*, PrP UTR inh -15, PrPC confirm 4 and LD9 tox 99*.
Screening N/C(=N\OC(=O)COc1ccc2ccccc2c1Br)c1ccccn1 returned SARS 3CLpro inh 6, MazF activator 1, PrPC surface inh 59*, PrP UTR inh -31, Mtb hypoxia inh -2, DUSP3 inh 21, PrPC confirm 84* and LD9 tox -2.
For Cc1onc(-c2ccccc2Cl)c1C(=O)NCc1ccc2c(c1)cc(C)n2C the results were MazF activator 3, PrPC surface inh 66*, PrP UTR inh -13, Mtb hypoxia inh 0, DUSP3 inh 18, PrPC confirm 10 and LD9 tox -3.
CC(N)C(=O)NC1C2C(=C(O)CC(O)C2O)C(=O)OC1(C)C(Cl)Cl (stereo unspecified) was read as MazF activator 0, PrPC surface inh 93*, PrP UTR inh 22, PrPC confirm 100* and LD9 tox 26*.
